Only a selection was taken, and hits are over-represented in it overall.
JMJD2E inh = JMJD2E (human) inhibition; B2RXH2; JMJD2E catalytic domain, FDH-coupled NADH fluorescence (FDH is formaldehyde dehydrogenase); Potency, µM (highest dose often 57.1 µM), actives largely listed as inhibitors; hit rate 1.6% among 230,000; AID 2147; active = well fitted inhibition curve with a large enough effect, not every such curve was filed as active; inconclusive = small, poorly fitted or top-dose-only effect, or another doubt; inactive = no such curve, though single readings can be large or run the other way; note: nearly all actives have a fitted effect of over 50% in size
Target sequence (B2RXH2 1-337 limits assumed): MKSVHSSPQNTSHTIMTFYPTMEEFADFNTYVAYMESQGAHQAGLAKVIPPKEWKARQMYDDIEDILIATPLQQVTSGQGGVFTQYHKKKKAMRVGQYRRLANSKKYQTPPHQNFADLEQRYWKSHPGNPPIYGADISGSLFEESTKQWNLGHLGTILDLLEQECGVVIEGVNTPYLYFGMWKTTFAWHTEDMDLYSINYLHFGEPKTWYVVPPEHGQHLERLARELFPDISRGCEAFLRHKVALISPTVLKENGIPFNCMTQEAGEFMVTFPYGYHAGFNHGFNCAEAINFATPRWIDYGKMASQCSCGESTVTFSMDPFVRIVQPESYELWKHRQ
CtBP-E1A inh = CtBP/E1A binding inhibition | AlphaScreen GST-E1A/His-CtBP binding, 1536-well; stronger effect = lower value | activity change, % (concentration not given with the values) | hit rate 0.49% among 340,000
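Steps: dispense buffer (Tris pH 8.0, NaCl 300 mM, TCEP 1 mM, BSA, Tween 20); add 5X protein mix (GST-E1A, His-CtBP, 125 nM each); pin 23 nL compound; 2 h at 37 °C, dark; add 5X beads (50 ug/mL); 1 h; read.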
L3MBTL1 block = blocks human L3MBTL1; AlphaScreen L3MBTL1–H3K9me1 peptide binding; hit rate 0.66% among 230,000; Potency, µM (top dose mostly 57.1 µM), hits mostly inhibitors; active = well fitted inhibition curve with a large enough effect; inconclusive = small, poorly fitted or top-dose-only effect; inactive = no such curve, though single readings can be large or run the other way; note: nearly all actives have a fitted effect of over 60% in size
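Displacement of a biotinylated histone H3(1-15) peptide monomethylated at Lys9 (75 nM) from L3MBTL1 (50 nM) was measured by AlphaScreen after a 30 min room-temperature compound incubation; cefsulodin titration served as intraplate control.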
Six1-Eya2 inh = Six1/Eya2 interaction inhibition; activity change, % (test concentration not listed); AlphaScreen GST-Six1/His-Eya2 binding, biochemical; stronger effect = lower value; hit rate 0.56% among 360,000; Q15475+O00167
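Compounds are tested against tagged Six1 and Eya2 proteins bridged by glutathione donor and nickel acceptor beads; after a one-hour incubation at 37 °C without light, AlphaScreen emission is recorded.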
Hits are given with their value; . = inactive; ? = inconclusive; / = not tested or not shown; ! = repeats disagree; [ ] = remark or other dose. Cut-off read from the data, not from the text of the source, unless noted: active = activity change below about -65%; inconclusive = mostly about -30% to -63%; inactive = weaker than that.

SMILES	JMJD2E inh	CtBP-E1A inh	L3MBTL1 block	Six1-Eya2 inh
CC(C)(C)N1C(=O)c2ccc(C(=O)O)cc2C1=O	.	.	.	.
COc1ccc(C(=O)Oc2c(CN3CCOCC3)cc(Cl)c3cccnc23)cc1OC	/	.	/	.
Cc1cc(C)cc(OCC(=O)OC(C)C(=O)Nc2c(C)n(C)n(-c3ccccc3)c2=O)c1 (stereo not drawn)	/	.	.	.
Cc1cc(NC(c2ccc(Cl)cc2)c2ccc3cccnc3c2O)no1 (stereo not drawn)	?	?	/	-66
CCCCC[C@H](O)/C=C/C=C\C/C=C\C=C\[C@@H](O)CCCC(=O)O	.	/	/	/
N#C/C(=C\c1ccc(O)c(O)c1)C(=O)NCCCCc1ccccc1	4.5µM	/	/	/
CSCCC1NC(=O)C(C(C)=NNC(N)=O)=C1O (stereo not drawn)	/	.	/	?
O=C(N/N=C/c1ccc(Br)s1)c1cccnc1	.	.	.	.
COC1/C=C/OC2(C)Oc3c(C)c(O)c4c(O)c(c(/C=N/N5CCN(C)CC5)c(O)c4c3C2=O)NC(=O)/C(C)=C/C=C/C(C)C(O)C(C)C(O)C(C)C(OC(C)=O)C1C (stereo not drawn)	8.9µM	/	/	/
Cc1ccc(C2C(C#N)=C(N)SC(N)=C2C#N)cc1	?	.	.	.
Cc1ccc(-c2ccc(CCC(=O)O)n2NC(=O)c2cccs2)cc1	.	.	40µM	.
Cc1c(C(=O)O)sc(S(=O)(=O)N2CCN(C(=O)Cc3ccc(F)cc3)CC2)c1C(=O)O	/	.	.	.
Cc1ncc(CO)c(/C=N/NC(=S)Nc2ccc(F)cc2)c1O	?	-86	14µM	-90
CN1CCN(C(CNS(=O)(=O)c2ccc(Br)cc2)c2ccc3c(c2)OCO3)CC1 (stereo not drawn)	/	.	.	.
O=C(N/N=C/c1cccc([N+](=O)[O-])c1)c1cccc2cc[nH]c12	.	.	.	.
COC(=O)CCC(=O)OC1(C)C(=O)C=C2C=C(C3CC3)N(Cc3ccccc3)C=C2C1=O (stereo not drawn)	14.1µM!	.	/	.
CC(=O)NS(=O)(=O)c1ccc(NC(=O)CC(C)c2ccccc2)cc1 (stereo not drawn)	.	.	.	.
Cc1ccc(S(=O)(=O)N2CCCN(C(=O)c3ccc(-n4cccn4)cc3)CC2)cc1	/	/	.	.
CC1=C(C(=O)OCc2ccccc2)C(c2ccc(C3CCCCC3)cc2)NC(=O)N1CCCCCC(=O)O (stereo not drawn)	.	/	/	/
S=C(Nc1ccccc1)Nc1nc2ccccc2n1CCOc1ccc(Cl)cc1	.	.	11µM	.
CN(CCc1ccc(Cl)c(Cl)c1)CCN1CCCC1	.	/	/	/
Cc1cc(C(=O)N/N=C/c2cc(Br)ccc2OC(=O)c2ccccc2)n[nH]1	.	-67.0	?	?
CCOC(=O)C[C@H]1c2ccccc2S(=O)(=O)N1c1ccccc1	/	/	/	.
OCc1ccccc1O[C@H]1OC(CO)C(O)C(O)C1O (stereo partly drawn)	.	/	/	/
O=C(O)C(O)c1ccco1 (stereo not drawn)	.	/	5µM	?
SMILES	JMJD2E inh	CtBP-E1A inh	L3MBTL1 block	Six1-Eya2 inh
C=CCOC(=O)N[C@H](/C(C(=O)OC)=C(\C)NCc1ccccc1)c1cccc(OC)c1	.	/	/	/
CN(C)c1ccc(/C=N/N(CCO)C2=NS(=O)(=O)c3ccccc32)cc1	/	/	/	-67
Cc1nc(-c2coc3c(CN(C)C)c(O)ccc3c2=O)cs1	28µM	.	/	.
O=C(N/N=C\c1ccc([N+](=O)[O-])o1)c1cncc(Br)c1	.	?	/	?
Cc1ccc(NC(=O)CSc2nnc(-c3ccco3)c(-c3ccco3)n2)cc1	?	.	20µM	?
COc1cc(/C=N/Nc2nc(C)nc3c2cnn3-c2ccccc2)ccc1O	?	-77.0	.	-67.0
CCCCNc1c(-c2ccccn2)nc2nc(C)cc(C)n12	/	?	/	-88
O=C(O)c1ccc(N2C(=O)c3cccc4cccc(c34)C2=O)cc1	/	.	.	.
CNCC(O)c1cccc(O)c1 (stereo not drawn)	.	/	/	/
COc1cccc(C(=O)Nc2cccc(C(=O)NC3=NN(c4c(Cl)cc(Cl)cc4Cl)C(=O)C3)c2)c1	.	-80	?	-71
COc1ccc(-c2ccc(C3C(C#N)=C(N)Oc4n[nH]c(C)c43)o2)cc1 (stereo not drawn)	.	-67	.	?
Cc1ccc(N(CCC#N)C(=O)CSc2nc3ccccc3c(=O)[nH]2)cc1	/	.	.	.
CN1CCN(Cc2cc(COCc3ccccc3)c3cccnc3c2O)CC1	8.9µM	-94	14µM	-89
O=C(N/N=C/c1ccccc1O)C(=O)Nc1ccccn1	.	/	.	-88
O=C(NCCCN1CCCC1=O)c1cc2nc(-c3ccco3)cc(C(F)(F)F)n2n1	/	.	/	.
C=C(C[C@]1(C(=O)OC)CC2(CC=C(C)C)C(=O)C(C(=O)CC(C)C)=C(O)C(CC=C(C)C)(C1)C2=O)C(=O)OC (stereo partly drawn)	.	/	/	/
Cc1ccc(S(=O)(=O)NCC2CCC(C(=O)NCCCN3CCCC3=O)CC2)cc1 (stereo not drawn)	/	.	/	.
NC(=O)N=Nc1c(O)[nH]c2ccc([N+](=O)[O-])cc12	.	-72	.	?
O=C(Nc1cc(C(=O)Nc2ccccc2C(=O)O)cc(C(=O)Nc2ccccc2C(=O)O)c1)c1ccccc1	/	?	/	-69
COc1ccc(O)c(/C=N/NC(=O)CCC(=O)Nc2ccc(C)cc2)c1	/	/	/	.
COC(=O)c1ccc(=O)n(Cc2ccco2)c1	32µM	.	.[11.4 µM]	.
CCC1(CC)NC(=O)N(CC(=O)OCc2nc3cc(C(=O)OC)ccc3c(=O)[nH]2)C1=O	/	.	.	.
Cc1cccc(NC(=O)COC(=O)c2cccc3c2C(=O)c2ccccc2C3=O)c1C	.	.	.	-65
O=C(NCCNC(=O)c1ccccc1O)c1ccccc1O	/	.	.[2.29 µM]	.
COc1cc(CNc2ccc(N3CCOCC3)cc2)cc(Br)c1OC	.	/	.[11.4 µM]	?
SMILES	JMJD2E inh	CtBP-E1A inh	L3MBTL1 block	Six1-Eya2 inh
O=[N+]([O-])c1ccc(Sc2cccc[n+]2[O-])c2nonc12	.	-68.2	?	-68.2
Cc1ccc(C(=O)N/N=C/c2c(O)ccc3ccccc23)cn1	/	/	/	-73.9
O=C(CNc1ccccc1)N/N=C/c1c(O)ccc2ccccc12	/	?	/	.
C=CCN1CCc2cc(O)c(O)cc2C(c2ccccc2)C1 (stereo not drawn)	?	.	.	.
COC(=O)[C@H]1[C@H]2CC3c4[nH]c5ccccc5c4CCN3C[C@@H]2CC[C@@H]1O (stereo partly drawn)	.	/	/	/
CC(CC1C(C#N)=C(N)SC(N)=C1C#N)c1ccccc1 (stereo not drawn)	22µM	.	.	.
CC(N)c1csc(Nc2ncccn2)n1 (stereo not drawn)	/	-88	/	-84
COC(=O)C1=C(C(=O)OC)[C@@H]2N(Cc3ccccc3)c3ccccc3[C@@]23C[C@@H](C(=O)OC)N(S(=O)(=O)c2cccs2)C3=N1	.[11.4 µM]	/	/	/
CN(C)c1ccnc(C(=O)O)c1	2.8µM	.	/	?
CC(=O)/C(=N/Nc1ccccc1[N+](=O)[O-])N1CCCc2ccccc21	.	-75	?	-74
CC(=O)N1N=C(c2ccccc2OC(=O)/C=C/c2ccccc2)CC1c1ccccc1 (stereo not drawn)	.	-80	/	?

High-throughput results from PubChem BioAssay.
